Measurements published in PubChem BioAssay AID1159580 (chemical genetic matrix, 2015).
“And” between values parts separate entries of the source, which are not always exact repeats. Identical values can stand only once. Hit rate of the full screen: of about 5,500 compounds, about 2,000 (36%) were called active. Not shown: some 18% with an inconclusive outcome. Cut-off read from the data, not from the text of the source: active = normalized growth mostly below about 0.91 (no sharp cut-off); inconclusive = no clear call, values can overlap the other calls; inactive = mostly above about 0.92. This is one part of the list.

Assay: chemical genetic growth profiling, strain panel (AID 1159580);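 note: tested at 20 µM; growth read once vehicle control cultures reached saturation at 30 °C; 1 = growth at the plate median or of vehicle wells; lower values mean less growth of the strain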
Details: S. cerevisiae deletion strains, growth OD

Measured: normalized growth

CC[C@@]1(O)C[C@H](O[C@H]2C[C@H](N(C)C)[C@H](O)[C@H](C)O2)c2c(cc3c(c2O)C(=O)c2c(O)cccc2C3=O)[C@H]1C(=O)OC
active: locus YAL021C, strain ccr4, stronger effect = lower value 0.653 | locus YAL026C, strain drs2, stronger effect = lower value 0.883 | locus YAL030W, strain snc1, stronger effect = lower value 0.907 | locus YBL061C, strain skt5, stronger effect = lower value 0.891 | locus YBR009C, strain hhf1, stronger effect = lower value 0.783 | locus YBR023C, strain chs3, stronger effect = lower value 0.899 | locus YBR231C, strain swc5, stronger effect = lower value 0.823 | locus YCL011C, strain gbp2, stronger effect = lower value 0.867 | locus YCL016C, strain dcc1, stronger effect = lower value 0.704 | locus YCL029C, strain bik1, stronger effect = lower value 0.854 | locus YDL035C, strain GPR1, stronger effect = lower value 0.797 | locus YDL074C, strain BRE1, stronger effect = lower value 0.765 | locus YDL101C, strain DUN1, stronger effect = lower value 0.786 | locus YDL185W, strain tfp1, stronger effect = lower value 0.853 | locus YDL192W, strain arf1, stronger effect = lower value 0.666 | locus YDR101C, strain arx1, stronger effect = lower value 0.8 | locus YDR137W, strain rgp1, stronger effect = lower value 0.631 | locus YDR159W, strain sac3, stronger effect = lower value 0.73 | locus YDR162C, strain NBP2, stronger effect = lower value 0.595 | locus YDR195W, strain ref2 1.73 [resistant] | locus YDR318W, strain mcm21, stronger effect = lower value 0.866 | locus YDR335W, strain msn5, stronger effect = lower value 0.908 | locus YDR388W, stronger effect = lower value 0.847 | locus YDR392W, strain spt3, stronger effect = lower value 0.676 | locus YDR502C, strain sam2, stronger effect = lower value 0.812 | locus YEL061C, strain CIN8, stronger effect = lower value 0.879 | locus YER015W, strain faa2, stronger effect = lower value 0.869 | locus YER167W, strain BCK2, stronger effect = lower value 0.884 | locus YFR010W, strain ubp6, stronger effect = lower value 0.887 | locus YGL086W, strain mad1, stronger effect = lower value 0.816 | locus YGL240W, strain doc1, stronger effect = lower value 0.788 | locus YGL248W, strain PDE1, stronger effect = lower value 0.88 | locus YGL253W, strain hxk2, stronger effect = lower value 0.792 | locus YGR135W, strain pre9, stronger effect = lower value 0.875 | locus YHR027C, strain rpn1, stronger effect = lower value 0.785 | locus YHR079C, strain IRE1 (second series), stronger effect = lower value 0.89 | locus YHR094C, strain hxt1, stronger effect = lower value 0.92 | locus YHR129C, strain ARP1, stronger effect = lower value 0.886 | locus YHR200W, strain rpn10, stronger effect = lower value 0.788 | locus YIL066C, strain RNR3, stronger effect = lower value 0.79 | locus YIL073C, strain SPO22, stronger effect = lower value 0.538 | locus YIL125W, strain kgd1, stronger effect = lower value 0.918 | locus YIR030C, strain dcg1, stronger effect = lower value 0.871 | locus YJL092W, strain hpr5, stronger effect = lower value 0.804 | locus YJL095W, strain BCK1 (second series), stronger effect = lower value 0.886 | locus YJL115W, strain asf1, stronger effect = lower value 0.507 | locus YJL134W, strain LCB3, stronger effect = lower value 0.924 | locus YJL164C, strain tpk1, stronger effect = lower value 0.867 | locus YJL166W, strain qcr8, stronger effect = lower value 0.85 | locus YJL168C, strain set2, stronger effect = lower value 0.863 | locus YJR043C, strain POL32, stronger effect = lower value 0.722
inactive: locus YBR021W, strain FUR4, stronger effect = lower value 1.06 | locus YBR171W, strain sec66, stronger effect = lower value 0.994 | locus YBR229C, strain ROT2, stronger effect = lower value 0.942 | locus YBR279W, strain paf1, stronger effect = lower value 0.94 | locus YCL069W, strain vba3, stronger effect = lower value 0.972 | locus YCR088W, strain abp1, stronger effect = lower value 0.946 | locus YDL005C, strain med2, stronger effect = lower value 0.967 | locus YDL040C, strain nat1, stronger effect = lower value 0.955 | locus YDR001C, strain nth1, stronger effect = lower value 0.944 | locus YDR069C, strain doa4, stronger effect = lower value 0.908 | locus YDR150W, strain NUM1, stronger effect = lower value 0.945 | locus YDR297W, strain sur2, stronger effect = lower value 0.928 | locus YDR334W, strain swr1, stronger effect = lower value 0.959 | locus YEL003W, strain gim4, stronger effect = lower value 0.924 | locus YEL037C, strain rad23, stronger effect = lower value 0.944 | locus YEL061C, strain CIN8 (second series), stronger effect = lower value 0.949 | locus YER016W, strain bim1, stronger effect = lower value 0.925 | locus YER110C, stronger effect = lower value 0.921 | locus YER111C, strain swi4, stronger effect = lower value 0.989 | locus YER155C, strain BEM2 (second series), stronger effect = lower value 0.931 | locus YER155C, strain BEM2, stronger effect = lower value 0.944 | locus YGL078C, strain dbp3, stronger effect = lower value 0.928 | locus YGL167C, strain pmr1, stronger effect = lower value 0.963 | locus YGL173C, strain kem1, stronger effect = lower value 0.913 | locus YGL227W, strain vid30, stronger effect = lower value 0.959 | locus YGR078C, strain PAC10, stronger effect = lower value 0.905 | locus YGR252W, strain gcn5, stronger effect = lower value 1.06 | locus YHR013C, strain ard1, stronger effect = lower value 1.01 | locus YHR079C, strain IRE1, stronger effect = lower value 0.981 | locus YHR142W, strain chs7, stronger effect = lower value 0.882 | locus YJL129C, strain trk1, stronger effect = lower value 1.08 | locus YJL154C, strain vps35, stronger effect = lower value 0.95 | locus YJL187C, strain SWE1 (second series), stronger effect = lower value 0.871 | locus YJR066W, strain TOR1, stronger effect = lower value 0.879 | locus YKL009W, strain mrt4, stronger effect = lower value 0.897
0.899 (active) and 0.963 (inactive): locus YHR030C, strain SLT2, stronger effect = lower value
0.776 (active) and 0.954 (inactive): locus YJL095W, strain BCK1, stronger effect = lower value
